PAX8 inh HTS: inhibitors of PAX8 transcriptional activity in RMG-I cells; RMG-I TPO-luciferase reporter, SteadyGlo, 24 h; inhibition, % at 12.6 µM; actives 1.2% (n = 360,000);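 active means mean replicate inhibition at least 60% with every replicate also reaching 60%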;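 further: luciferase light reporting Pax8 driven TPO promoter activity; plate controls were median of neutral control wells for no effect and mitoxantrone controls for full effect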
LGR2 antag: Drosophila LGR2 receptor signaling inhibition. HEK293 LGR2, CRE-luciferase, bursicon-stimulated, 4 h. inhibition, % at 9.99 µM. actives 0.35% (n = 380,000);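 active means drop in luminescence signal, shown as inhibition above about 50% in the replicate tests, limit read from the data, passing the limit was not always enough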;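 further: agonist challenge used bursicon conditioned medium at about half maximal strength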
EWS-Fli block: inhibitors of EWS/Fli oncoprotein transcriptional activity; A673 NR0B1-luciferase reporter, viability-normalised; inhibition, % at 12.6 µM; actives 0.67% (n = 350,000);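 active means mean inhibition of at least 50% after viability correction, with every replicate also passing that limit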;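 further: firefly luciferase signal divided by Alamar Blue viability fluorescence both relative to DMSO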
Shn3 inh set2: Schnurri-3 reporter inhibition in Clone20 osteoblasts. inhibition, % at 12.5 µM. Clone20 osteoblast Shn3 3'UTR firefly luciferase, 24 h. AID 588674. actives 0.52% (n = 360,000);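 active means mean inhibition of at least 75% with every replicate also reaching 75%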;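 further: 0% = median of neutral control wells and 100% = pilot-screen positive control compound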
KKLEB tox: counter-screen for CF NF-kB inhibitors: cytotoxicity; KKLEB CF airway cells viability, ATPlite luminescence, overnight; stronger effect = lower value; cells stimulated with P. aeruginosa culture filtrate; activity change (cytotoxicity), % at 5 µM; actives 0.36% (n = 360,000); AID 602141;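 active means corrected activity change at or below -50% at 5 µM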
CF NFkB block: blocks PAF-induced NF-kB reporter in cystic fibrosis cells. KKLEB NF-kB-GFP reporter, GFP fluorescence overnight. inhibition, % at 5 µM. actives 0.86% (n = 360,000). AID 588850;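 active means at least 50% inhibition at 5 µM, scaled per plate between neutral and stimulator controls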;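 further: PAF is a Pseudomonas aeruginosa culture filtrate used as stimulus; plate controls were PAF-stimulated DMSO wells for no effect and unstimulated DMSO wells for full effect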
An asterisk follows results filed as active; ? = inconclusive; · = no result shown; ! = a repeat was not active. This is a sample that favours compounds with a hit; in the whole collection about 2% have one here.

SMILES	PAX8 inh HTS	LGR2 antag	EWS-Fli block	Shn3 inh set2	KKLEB tox	CF NFkB block
COc1ccc(-c2cc(-c3ccccc3)c(C#N)c(S(C)(=O)=O)n2)cc1	93*	·	·	-39	-19	33
O=C(C1=C[C@H](c2ccc(C(F)(F)F)cc2)C[C@H](OCCCCO)O1)N1CCCCCCC1	-10	·	-2	·	·	·
O=C(CNC(=O)c1ccccc1)NCCCSc1ccccc1	-16	-16	-4	8	0	13
CC(=O)N1CC(=O)N2[C@@H](CO)[C@H](c3ccc(C#CC(C)C)cc3)[C@@H]2C1	9	-2	-2	·	·	·
CCOC(=O)/C(=C/c1ccc(OC(=O)c2ccncc2)cc1)C(C)=O	-2	·	-1	16	-4	8
Cc1ccc(-c2nnc(N3CCC(C)CC3)c3ccccc23)cc1C	35	1	21	91*	-8	3
CC(=O)OCC(=O)[C@@]1(O)CC[C@H]2[C@@H]3CCC4=CC(=O)C=C[C@]4(C)[C@H]3[C@@H](O)C[C@@]21C	16	-17	4	-4	2	80*
Cc1ccc(S(=O)(=O)NC2=C(N3CCN(Cc4ccccc4)CC3)C(=O)c3ccccc3C2=O)cc1	-8	3	·	2	-1	0
NC(=O)CC(NC(=O)c1ccccc1)c1ccc(N2CCC(Cc3ccccc3)CC2)c([N+](=O)[O-])c1 (stereo unspecified)	12	-11	22	91*	-6	15
COc1ccc(CN(C)C[C@H]2Oc3ccc(NC(=O)Cn4cnnn4)cc3C(=O)N([C@@H](C)CO)C[C@@H]2C)cc1	-11	13	·	·	·	·
C[C@H]1CN([C@@H](C)CO)C(=O)Cc2cc(NC(=O)NC3CCCCC3)ccc2O[C@@H]1CN(C)Cc1ccc(-c2ccccc2)cc1	103*	-5	13	·	·	·
CCCCN(C)c1c(C)nc2ccc(C(=O)N(CC)CCN(C)C)cn12	82*	-4	-13	-3	2	-30
COc1ccc(NC(=O)c2cccc(S(=O)(=O)N3CCOCC3)c2)cc1	-32	10	-5	-16	14	-5
COc1ccc(Cl)cc1C(=O)OCC(=O)Nc1cccnc1Cl	4	-2	0	-16	13	-20
Cc1cccc(Nc2nc(N)c([N+](=O)[O-])c(N3CC(C)CC(C)C3)n2)c1 (stereo unspecified)	71*	-3	28	10	-4	12
COc1cc(C(=O)NC2CCN(C)CC2)ccc1Nc1ncc2c(n1)N(C1CCCCC1)CCC(=O)N2C	-212	-11	76*	52	-26	-101
CCCNC(=O)Nc1ccc2c(c1)OC[C@H](C)N(Cc1ccc(-c3ccccn3)cc1)C[C@@H](C)[C@H](OC)CN(C)C2=O	11	-14	7	·	·	·
COc1ccccc1CNc1nc(NCc2cccs2)nc2ccsc12	22	-19	7	42	-11	-1
CCCCN(C)CCNC(=O)c1cc(-c2cccnc2)nc2ccc(S(=O)(=O)N3CCC(C)CC3)cc12	13	10	·	-14	-5	14
Cn1c(SCC(=O)N2c3ccccc3Sc3ccccc32)nc2ccccc21	10	18	9	0	2	5
COc1ccccc1-c1ccc([C@@H]2[C@@H]3CN(S(=O)(=O)c4ccc(-c5ccccc5)cc4)C[C@H]2N3)cc1	107*	18	-3	·	·	·
C[C@H](CO)N1C[C@H](C)[C@H](CN(C)C)Oc2ncc(C#Cc3ccccc3)cc2C1=O	2	7	2	·	·	·
O=C(CNc1ccccc1)N/N=C/c1c(O)ccc2ccccc12	8	20	0	91*	-9	3
O=c1cc(-c2cccc(F)c2)oc2ccccc12	-48	-37	-43	-15	-4	-29
CCOC(=O)c1c(-c2ccccc2)csc1NC(=O)c1ccc(N2C(=O)CCC2=O)cc1	·	0	-4	-5	-57*	69*
SMILES	PAX8 inh HTS	LGR2 antag	EWS-Fli block	Shn3 inh set2	KKLEB tox	CF NFkB block
N#C[C@@H]1[C@@H](c2ccc(C#CC3CC3)cc2)[C@H](CO)N1S(=O)(=O)c1ccccc1	4	4	-23	·	·	·
C[C@@H]1CCCCO[C@H](CN(C)C(=O)Nc2cccc3ccccc23)[C@H](C)CN([C@@H](C)CO)C(=O)c2cc(N(C)C)ccc2O1	71*	35	13	·	·	·
Cc1ccc(/C=C/C(=O)N2CCN(c3cccc(C(F)(F)F)c3)CC2)cc1	89*	-2	2	-12	-8	-7
C[C@H]1CN([C@@H](C)CO)S(=O)(=O)c2ccc(C#Cc3ccncc3)cc2O[C@H]1CN(C)C	·	-4	-12	·	·	·
C[C@H](CO)N1C[C@H](C)[C@@H](CN(C)Cc2ccc(Oc3ccccc3)cc2)Oc2c(NC(=O)c3nc4ccccc4s3)cccc2C1=O	5	13	0	·	·	·
O=C(NCc1ccccc1)C1=C[C@@H](C2CC2)C[C@@H](OCc2ccc(CO)cc2)O1	-15	·	0	-8	-5	-16
O=C1N[C@@H](Cc2ccccc2)COC(=O)[C@@H](Cc2ccc(F)cc2)CC/C=C/C[C@@H]1CC(=O)N(CCO)Cc1ccccc1	68*	11	3	4	11	-1
FC(F)(F)c1cccc(CC2CN(Cc3ccccc3)Cc3ccccc3N2c2cc(Cl)cc(Cl)c2)c1 (stereo unspecified)	42	102*	76*	14	-7	-7
COCCNC(=O)C[C@H]1CC[C@H]2[C@@H](COC[C@H](O)CN2S(=O)(=O)c2ccccc2C)O1	0	2	-1	·	·	·
COc1ccc2[nH]c3c4c(ccc3c2c1)C(=O)C=CC4=O	58	12	48	96*	-19	64*
Cc1ccccc1N=Nc1ccc(O)c2ncccc12	18	·	-8	?	10	-9
C/C=C/c1ccc([C@H]2[C@@H](CO)N(C(=O)Nc3ccccc3F)[C@H]2C#N)cc1	4	21	-13	·	·	·
Cc1ccccc1-c1ccc(C2[C@@H]3CN(C(=O)c4ccc(F)cc4)C[C@H]2N3)cc1 (stereo partly specified)	65*!	14	-3	·	·	·
Nc1cc2sc(-c3ccc(C(=O)O)cc3)nc2cc1Cl	-24	?	-17	-41	-7	-13
